ssDAF-12 act: activates DAF-12 receptor from parasite S. stercoralis; 370,000 compounds, 1% hits; AID 652126; activation, % at 6.8 µM; HEK293 ssDAF-12/GRIP1 lit1-tk-luc reporter, luminescence; % of 3 µM dafachronic acid response;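 active = activation above the mean over all tested compounds plus 3 SD, cut at about 0.9% in these data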;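 also: 0% = DMSO-only wells and 100% = 3 µM delta7-dafachronic acid wells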
hcDAF12 agonist: activators of H. contortus DAF-12 nuclear receptor; HEK293 hcDAF-12 lit1-tk-luc reporter, luminescence; 0% DMSO, 100% Δ7-dafachronic acid; activation, % at 6.8 µM; 370,000 compounds, 1.4% hits; AID 652067;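 active = activation above the mean of all tested compounds plus 3 SD, cut at about 5.5% in these data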;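 also: 100% = response to 3 µM Δ7-dafachronic acid high control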
DAX1 inh-1: inhibits human nuclear receptor DAX1; P51843; HEK293 Gal4-DAX1 luciferase reporter, luminescence; inhibition, % at 6.75 µM; 340,000 compounds, 0.99% hits;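 active = inhibition above the mean over all tested compounds plus 3 SD, cut at about 4.2% in these data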;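 also: 0% = DAX1-transfected cells with DMSO and 100% = empty-vector control cells with DMSO; inhibition shows as a rise in luminescence from relieved DAX1 repression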
hgDAF-12 ag: agonists of H. glycines DAF-12 nuclear receptor. HEK293 GAL4-hgDAF12 UAS-luciferase reporter, agonist luminescence; normalized to butyrate control. activation, % at 6.8 µM. 370,000 compounds, 1.8% hits. AID 687014;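 active = activation above a cutoff set at the mean of all screened compounds plus 3 SD, cut at about 10% in these data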;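 also: 0% = DMSO wells and 100% = sodium butyrate wells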
DAX1 inh-2: inhibitors of DAX1 repression of SF-1 activated StAR promoter. HEK293T StAR-luciferase reporter, SF-1/DAX-1 repression relief. inhibition, % at 6.8 µM. 370,000 compounds, 1.1% hits;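 active = inhibition above the mean over all tested compounds plus 3 SD, cut at about 3.6% in these data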;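 also: 0% = DAX-1 cells with DMSO and 100% = cells lacking DAX-1 with DMSO; higher inhibition means more luminescence from relief of DAX-1 repression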
AHR activator: activates the human aryl hydrocarbon receptor; P35869; AHR-responsive luciferase reporter cells, luminescence; activation, % at 5 µM; 320,000 compounds, 2.5% hits; AID 2796; in the data active = activation above about 47%;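 also: 0% = vehicle wells and 100% = reference agonist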
Target sequence (P35869 whole entry, looked up): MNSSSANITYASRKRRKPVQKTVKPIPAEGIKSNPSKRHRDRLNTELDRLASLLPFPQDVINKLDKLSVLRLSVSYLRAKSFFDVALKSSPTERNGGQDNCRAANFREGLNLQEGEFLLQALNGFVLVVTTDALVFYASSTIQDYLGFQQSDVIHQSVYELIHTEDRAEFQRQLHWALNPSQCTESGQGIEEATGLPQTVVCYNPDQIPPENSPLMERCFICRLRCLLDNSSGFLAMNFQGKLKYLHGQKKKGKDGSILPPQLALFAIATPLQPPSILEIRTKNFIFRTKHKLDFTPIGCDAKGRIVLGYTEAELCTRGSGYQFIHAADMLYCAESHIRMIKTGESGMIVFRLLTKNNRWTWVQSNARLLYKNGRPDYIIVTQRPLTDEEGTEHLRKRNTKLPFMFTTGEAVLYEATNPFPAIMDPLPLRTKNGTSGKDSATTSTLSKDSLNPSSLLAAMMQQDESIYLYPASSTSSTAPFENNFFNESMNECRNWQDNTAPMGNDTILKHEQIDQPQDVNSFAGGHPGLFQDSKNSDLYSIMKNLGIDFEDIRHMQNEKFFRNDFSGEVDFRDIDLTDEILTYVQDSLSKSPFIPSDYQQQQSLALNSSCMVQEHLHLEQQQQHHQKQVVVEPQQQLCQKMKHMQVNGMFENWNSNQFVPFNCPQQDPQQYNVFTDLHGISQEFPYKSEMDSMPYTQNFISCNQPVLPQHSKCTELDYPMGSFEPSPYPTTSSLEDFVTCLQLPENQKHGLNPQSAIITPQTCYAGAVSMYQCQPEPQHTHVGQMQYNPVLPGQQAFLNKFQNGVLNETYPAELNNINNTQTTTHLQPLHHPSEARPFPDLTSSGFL
* hit, by the source's call. A selection: hits, their analogues and other compounds. The true share with any hit is near 5.7%.

How did CCOC(=O)[C@]12CCC=C1N(CCC1=CCCCC1)C(=O)[C@H](CC(=O)N1CCSCC1)C2 do in these assays?
ssDAF-12 act: -1; hcDAF12 agonist: -1; hgDAF-12 ag: -2; DAX1 inh-2: 4.1*

What do the screens show for `CCOC(=O)CC1CCCCN1C(=O)CCCn1nnnc1CN1CCC(C)CC1` (stereo unspecified)?
ssDAF-12 act: -1; hcDAF12 agonist: 0; DAX1 inh-1: 0; hgDAF-12 ag: 2; DAX1 inh-2: -1; AHR activator: -1

What do the screens show for `C[N+](C)(C)CC/C=C1/c2ccccc2CSc2ccccc21`?
ssDAF-12 act: -1; hcDAF12 agonist: 0; DAX1 inh-1: -1; hgDAF-12 ag: 0; DAX1 inh-2: 1; AHR activator: -1

Results for Cc1nc2c(-c3ccccc3)c(C)nn2c(N)c1-c1ccccc1 ?
ssDAF-12 act: 0; hcDAF12 agonist: 4; DAX1 inh-1: 1; hgDAF-12 ag: 8; DAX1 inh-2: 3; AHR activator: -4

How did O=C(Nc1ccccc1Cl)Oc1ccc(Cl)cc1Cl do in these assays?
ssDAF-12 act: -1; hcDAF12 agonist: -1; DAX1 inh-1: -1; hgDAF-12 ag: 0; DAX1 inh-2: 0; AHR activator: 50*

How did CCOc1ccc(NC(=S)c2ccc3ccccc3n2)cc1 do in these assays?
ssDAF-12 act: 1.0*; hcDAF12 agonist: 4; DAX1 inh-1: 0; hgDAF-12 ag: 2; DAX1 inh-2: 0; AHR activator: 34

What do the screens show for `O=C(CSc1nc2ccc(N3CCOCC3)cc2c(=O)n1CCc1ccccc1)NCC1CCCO1` (stereo unspecified)?
ssDAF-12 act: -1; hcDAF12 agonist: 1; DAX1 inh-1: 0; hgDAF-12 ag: 0; DAX1 inh-2: 0; AHR activator: 43

What do the screens show for `CC(C(=O)N1c2ccccc2CC1C)N1CCN(S(=O)(=O)c2ccccc2F)CC1` (stereo unspecified)?
ssDAF-12 act: -1; hcDAF12 agonist: 1; DAX1 inh-1: 0; hgDAF-12 ag: -2; DAX1 inh-2: 1; AHR activator: 3

How did N#Cc1ccc(C(=O)Nc2cccc3ncccc23)c(F)c1 do in these assays?
ssDAF-12 act: -2; hcDAF12 agonist: -1; DAX1 inh-1: -2; hgDAF-12 ag: 1; DAX1 inh-2: -1; AHR activator: -3

How did COC(=O)C1CCN(C(=O)c2cc3c(=O)n4cccc(C)c4nc3n2Cc2ccccc2)CC1 do in these assays?
ssDAF-12 act: -1; hcDAF12 agonist: -1; DAX1 inh-1: 2; hgDAF-12 ag: -1; DAX1 inh-2: 0; AHR activator: 0

What do the screens show for `CCCCc1c(-c2ccccc2OC)ncn1Cc1ccc(OC)c(Cl)c1`?
ssDAF-12 act: -1; hcDAF12 agonist: -2; hgDAF-12 ag: -4; DAX1 inh-2: -3

Results for O=C1N[C@H]2CC=C[C@H]2Nc2ccccc21 ?
ssDAF-12 act: -1; hcDAF12 agonist: 1; DAX1 inh-1: -1; hgDAF-12 ag: 4; DAX1 inh-2: 1

How did CCCc1ncc(CN2CCCCC2C(=O)Nc2ccc(Oc3ccccc3)nc2)cn1 (stereo unspecified) do in these assays?
ssDAF-12 act: -2; hcDAF12 agonist: -2; DAX1 inh-1: 0; hgDAF-12 ag: -1; DAX1 inh-2: -2; AHR activator: -1

Results for O=C(c1ccco1)N1CCN(c2ncnc3c(-c4ccccc4)nsc23)CC1 ?
ssDAF-12 act: 0; hcDAF12 agonist: 1; DAX1 inh-1: 2; hgDAF-12 ag: 9; DAX1 inh-2: 1; AHR activator: 66*

How did C1CC(=NN=C2CCSCC2)CCS1 do in these assays?
ssDAF-12 act: -1; hcDAF12 agonist: 1; DAX1 inh-1: 1; hgDAF-12 ag: 3; DAX1 inh-2: 1

How did O=C(NCc1ccccc1Cl)C1CCN(S(=O)(=O)N2CCCCCC2)CC1 do in these assays?
ssDAF-12 act: -1; hcDAF12 agonist: -2; DAX1 inh-1: 4.8*; hgDAF-12 ag: -2; DAX1 inh-2: 0; AHR activator: -2

How did COc1ccc(NC(=O)c2oc3ccccc3c2NC(=O)C2CC2)c(OC)c1 do in these assays?
ssDAF-12 act: 0; hcDAF12 agonist: -1; DAX1 inh-1: 0; hgDAF-12 ag: 0; DAX1 inh-2: 0; AHR activator: 55*

How did CC(C)C[C@H]1COc2cccc(N3CCCCC3)c2S(=O)(=O)N1 do in these assays?
ssDAF-12 act: -1; hcDAF12 agonist: -2; hgDAF-12 ag: 0; DAX1 inh-2: -2

Results for COc1ccc(S(=O)(=O)N(C)C[C@H]2OCc3cnnn3CCCC(=O)N([C@H](C)CO)C[C@@H]2C)cc1 ?
ssDAF-12 act: -1; hcDAF12 agonist: 1; DAX1 inh-1: -1; hgDAF-12 ag: 1; DAX1 inh-2: -1

What do the screens show for `Cc1cccc(NC(=O)CCc2c(C)nn(-c3ccc(N4CCCCC4)nn3)c2C)c1`?
ssDAF-12 act: -1; hcDAF12 agonist: 0; DAX1 inh-1: 0; hgDAF-12 ag: 4; DAX1 inh-2: 3.8*; AHR activator: 3

How did CS(=O)(=O)N(CC(=O)N1CCCCC1)Cc1ccccc1 do in these assays?
ssDAF-12 act: -1; hcDAF12 agonist: 0; DAX1 inh-1: 5.0*; hgDAF-12 ag: -1; DAX1 inh-2: 0; AHR activator: 0

Results for CCOc1ccc(/C=N/NC(=O)C(O)c2ccccc2)c(O)c1 (stereo unspecified) ?
ssDAF-12 act: -1; hcDAF12 agonist: 1; DAX1 inh-1: -1; hgDAF-12 ag: 1; DAX1 inh-2: -1; AHR activator: 3

Results for COc1ccc(NC(=O)CCC(=O)Nc2nnc(C3CCCCC3)s2)c(OC)c1 ?
ssDAF-12 act: -1; hcDAF12 agonist: -1; DAX1 inh-1: 0; hgDAF-12 ag: 0; DAX1 inh-2: 0; AHR activator: -1

How did COc1ccc2c(c1)c(=O)oc1cc(OCC(=O)NC3CCCCC3)ccc12 do in these assays?
ssDAF-12 act: 0; hcDAF12 agonist: 2; DAX1 inh-1: 5.9*; hgDAF-12 ag: 0; DAX1 inh-2: 0; AHR activator: -5

Results for Cc1nc([N+](=O)[O-])cn1CC(Cl)Cn1cc([N+](=O)[O-])nc1C ?
ssDAF-12 act: -1; hcDAF12 agonist: 1; hgDAF-12 ag: 0; DAX1 inh-2: -1

Results for CC(OC(=O)c1ccc(Cl)nc1)C(=O)NC1(C#N)CCCCC1 (stereo unspecified) ?
ssDAF-12 act: -1; hcDAF12 agonist: -1; DAX1 inh-1: 4.5*; hgDAF-12 ag: 1; DAX1 inh-2: -1; AHR activator: 3

How did CCc1ccc(C(=O)CSC2=C(C#N)C(c3ccco3)C(C(C)=O)=C(C)N2)cc1 (stereo unspecified) do in these assays?
AHR activator: 9

Source: PubChem (The Scripps Research Institute Molecular Screening Center)
